# From PubChem
# GDH-TPI counter-1: inhibits GDH-TPI coupling enzymes, artifact for Mtb FBA screen; GDH-TPI coupled enzyme counterscreen, NADH absorbance; inhibition, % at 4.8 µM; actives 1.2% (n = 360,000); AID 588335; in the data active = inhibition above about 30%;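 also: 0% = DMSO wells and 100% = wells lacking the enzyme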
# RecA intein inh: inhibitors of M. tuberculosis RecA intein splicing; cell-free RecA intein splicing, fluorescence; inhibition, % (test concentration not listed); actives 0.75% (n = 290,000); AID 2221; in the data active = inhibition above about 30%; inconclusive = no clear call, values can overlap the other calls;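 also: 0% = vehicle wells and 100% = reference inhibitor control wells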
# Target sequence (P9WHJ3 whole entry, looked up): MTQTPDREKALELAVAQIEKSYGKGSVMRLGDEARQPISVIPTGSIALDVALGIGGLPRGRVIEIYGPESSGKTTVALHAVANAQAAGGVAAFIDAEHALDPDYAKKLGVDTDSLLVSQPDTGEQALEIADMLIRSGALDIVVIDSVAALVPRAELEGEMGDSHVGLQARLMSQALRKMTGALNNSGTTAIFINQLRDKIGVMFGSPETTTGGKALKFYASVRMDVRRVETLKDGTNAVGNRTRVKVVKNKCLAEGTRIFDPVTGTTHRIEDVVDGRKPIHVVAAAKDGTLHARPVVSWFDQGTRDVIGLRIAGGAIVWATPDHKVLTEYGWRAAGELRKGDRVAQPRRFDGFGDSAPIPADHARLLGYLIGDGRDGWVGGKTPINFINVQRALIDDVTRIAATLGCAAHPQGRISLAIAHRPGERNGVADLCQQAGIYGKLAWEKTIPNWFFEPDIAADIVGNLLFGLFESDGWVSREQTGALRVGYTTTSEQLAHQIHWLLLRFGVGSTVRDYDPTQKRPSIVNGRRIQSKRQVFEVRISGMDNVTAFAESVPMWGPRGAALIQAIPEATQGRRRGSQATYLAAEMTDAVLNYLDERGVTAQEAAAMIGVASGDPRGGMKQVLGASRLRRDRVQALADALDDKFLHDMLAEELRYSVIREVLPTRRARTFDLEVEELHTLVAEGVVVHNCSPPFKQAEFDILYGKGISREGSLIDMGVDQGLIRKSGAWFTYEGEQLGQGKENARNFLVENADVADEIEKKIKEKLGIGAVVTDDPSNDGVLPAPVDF
# Rv3671c inh: Rv3671c (M. tuberculosis) protease inhibition. P9WHR9. inhibition, % at 5.96 µM. actives 0.048% (n = 320,000). AID 2606; in the data active = inhibition above about 38%;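 also: extracellular domain of Rv3671c used as enzyme; 0% = enzyme with DMSO and 100% = no enzyme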
# Mtb UGM inh: Mtb UDP-galactopyranose mutase inhibition; P9WIQ1; purified UGM, fluorescence polarization probe displacement; inhibition, % at 10 µM; actives 0.06% (n = 320,000); in the data active = inhibition above about 10%, passing the limit was not always enough; inconclusive = no clear call, values can overlap the other calls
# Mtb bLac sens: beta-lactam sensitization of Mtb H37Rv; actives 0.27% (n = 330,000); M. tuberculosis H37Rv growth with meropenem, percent inhibition; inhibition, % at 25 µM; AID 434955; call rule not given here;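 also: growth measured after seven days incubation then overnight dye step; 0% = bacteria only wells and 100% = bacteria with antibiotic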
# FBA Mtb inh: inhibitors of M. tuberculosis fructose-bisphosphate aldolase; P9WQA3; purified M. tuberculosis FBA, fluorescence read-out; inhibition, % at 1 µM; actives 2.3% (n = 360,000); AID 588726;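 also: 0% = vehicle and 100% = reference inhibitor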
# Mtb FBA confirm: Mtb FBA inhibition, confirmed | shares compounds with FBA Mtb inh | purified M. tuberculosis FBA, fluorescence read-out | inhibition, % at 1 µM | actives 78% (n = 5,600) | AID 651616;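 also: 0% = vehicle wells and 100% = reference inhibitor wells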
# GDH-TPI counter-2: GDH-TPI inhibition counter-screen for FBA inhibitors | inhibition, % at 1 µM | shares compounds with FBA Mtb inh | GDH-TPI coupled enzyme counterscreen, fluorescence | actives 81% (n = 5,600); in the data active = inhibition above about 10%
# GDH-TPI DR: inhibits GDH-TPI coupling enzymes in dose response; shares compounds with FBA Mtb inh; GDH-TPI coupled enzyme assay, fluorescence, artifact counterscreen; IC50, µM; actives 79% (n = 170); AID 652145; call rule not given here
# * = called active by the depositor; i = inactive; ? = inconclusive; · = no result given; + = active, no number. The list is not random: actives were taken first. Their share in the collection is about 4%. Rule as the data show it, unless noted: active = inhibition above about 27%; inactive = the rest.
SMILES,GDH-TPI counter-1,RecA intein inh,Rv3671c inh,Mtb UGM inh,Mtb bLac sens,FBA Mtb inh,Mtb FBA confirm,GDH-TPI counter-2,others
CC1=C(C(=O)N2CCOCC2)C(c2ccccc2F)C2=C(CC(C)(C)CC2=O)N1 (stereo unspecified),0.0,-8.3,5.1,-0.8,-1.7,54.5*,84.0*,73.0*,
COc1ccc(-n2c(=S)[nH]c3sc(-c4ccccc4)cc3c2=O)c(OC)c1,20.7,0.4,7.1,1.4,44.7,2.4,·,·,
Brc1ccc(-c2nc3c4ccccc4ccn3c2Cc2ccccc2)cc1,2.4,·,·,·,·,2.3,·,·,
CCOC(=O)/C(C#N)=C/c1c(N2CCN(C)CC2)nc2ccccn2c1=O,14.7,-9.9,-6.4,-3.9,-7.0,-5.4,·,·,
O=S(=O)(Nc1ccccn1)c1cc(Cl)ccc1Cl,-5.9,-1.0,4.1,0.3,1.9,1.7,·,·,
COc1cc(C=O)ccc1OS(=O)(=O)c1ccc(NC(C)=O)cc1,-3.3,-3.9,-2.8,-0.6,-5.3,-4.5,·,·,
Cc1cc(OCC(=O)NCCCN2CCOCC2)c2c(C)c(C)c(=O)oc2c1,10.3,-0.7,3.6,-0.8,1.5,86.1*,129.3*,144.2*,
COc1ccc(-c2nc3ccccn3c2NC2CCCCC2)cc1SC1CCCCC1,5.8,21.1,1.4,-3.4,50.2,44.4*,132.4*,115.4*,
O=C1c2ccccc2-c2cccc3cccc1c23,7.8,·,·,·,·,2.8,·,·,
O=C(Nc1ccc(F)c(Cl)c1)c1cc(C2CCCCN2C(=O)CCc2ccccc2)on1 (stereo unspecified),-2.7,·,·,·,·,-1.5,·,·,
Cc1ccc(C(=O)NC2CCS(=O)(=O)C2)cc1S(=O)(=O)N1CCCCCC1 (stereo unspecified),1.0,-1.2,-2.1,-0.2,-7.0,1.7,·,·,
CCOC(=O)c1c(Nc2ccccc2OCCOC)n[nH]c1C,0.7,0.6,3.7,-1.0,7.3,-3.2,·,·,
Cc1nc2nc[nH]c2cc1Br,-14.1,-2.4,-8.9,0.2,7.3,-0.3,·,·,
Cn1cc(-c2nc3ccccc3[nH]2)c2ccccc21,19.0,2.2,8.4,-0.2,-1.4,43.9*,2.3,5.8,
Cc1ccc(NC(=O)CN(C)C(=O)c2cc(-c3ccco3)nc3ccccc23)cc1,10.8,0.7,-13.7,1.0,-8.1,19.4,·,·,
Cc1cccc(S(=O)(=O)Nc2ccc(-n3c(C)nc4ccccc4c3=O)cc2)c1,4.8,3.9,3.3,1.5,-6.8,0.5,·,·,
CCCOc1ncnc2c1[nH]c1ccc(C)cc12,·,·,-12.3,0.2,-1.4,·,·,·,
COC(c1ccccc1)c1nnc(CCC(=O)N(C)CCCC2CCCC2)o1 (stereo unspecified),3.1,3.1,4.3,-3.3,0.8,28.3*,123.3*,100.0*,
COC(=O)c1ccc(C(=O)OC)c(NC(=O)/C=C/C(=O)O)c1,0.0,-3.7,-9.5,2.2,-2.0,57.4*,52.3*,50.0*,
Cc1cc(C(=O)N/N=C/c2cccc([N+](=O)[O-])c2O)n[nH]1,-0.7,0.1,2.6,0.1,-7.8,-5.0,·,·,
CCn1c(SCC(=O)Nc2ccccc2)nnc1-c1cccs1,6.3,-0.6,7.1,2.7,-4.8,5.0,·,·,
CC(C)C(=O)Nc1ccc2c(c1)C(=O)N(CCC(=O)O)C2=O,6.4,-1.4,5.5,-3.3,-6.2,40.0*,97.4*,80.5*,
c1ccc(-c2cc(-c3nc4ccccc4[nH]3)c3ccccc3n2)cc1,23.0,6.0,-181.5,0.0,32.0,60.3*,68.7*,71.2*,
Cc1ccc(C)c(Cc2c(C)nc3c(C(=O)N4CCOCC4)cnn3c2C)c1,6.3,2.9,-3.5,-4.9,-14.0,62.0*,·,+,
Cc1ccccc1N(CC(=O)NCC1CCCO1)C(=O)C1(C)CC(=O)N=C2C=CC=CN21 (stereo unspecified),-1.3,0.8,-1.1,0.6,-4.9,85.9*,106.1*,79.4*,
SMILES,GDH-TPI counter-1,RecA intein inh,Rv3671c inh,Mtb UGM inh,Mtb bLac sens,FBA Mtb inh,Mtb FBA confirm,GDH-TPI counter-2,others
CCC(C)[C@H](NC(=O)OC(C)(C)C)C(=O)N/N=C/c1ccc2cc(OC)ccc2n1 (stereo partly specified),17.7,-3.2,-3.8,1.7,-7.8,33.0*,+,180.5*,
Cc1c(C)n(Cc2ccc(F)cc2)c2ccc(C(=O)NCCCN3CCOCC3)cc12,5.9,1.8,1.0,0.6,-4.6,0.7,·,·,
COc1ccccc1NC(=O)NCCCCc1ccccc1,4.9,0.6,4.2,-0.5,-6.4,2.6,·,·,
NS(=O)(=O)c1ccc(CNC(=O)c2cc(-c3cccs3)nc3ccccc23)cc1,12.0,2.5,-10.8,-1.6,-3.2,79.9*,1.5,2.1,
CCn1c(SCC(=O)N2CCOCC2)nnc1C(C)NC(=O)c1ccccc1 (stereo unspecified),-6.2,-5.3,-10.8,0.4,-4.0,-0.5,·,·,
CCCCNC(=S)N(CCCN(C)C)Cc1cc2cc3c(cc2[nH]c1=O)OCO3,25.9,-5.1,3.4,0.0,-6.0,22.1,·,·,
Cc1ccc2[nH]c3c(=O)n(CCN4CCNCC4)cnc3c2c1,-5.0,-0.6,1.9,6.4,2.3,12.2,·,·,
CCOC(=O)c1c(-c2ccccc2)oc2ccc(O)c(CN(C)C)c12,15.6,0.6,-7.0,2.9,0.3,-3.2,·,·,
COc1ccc(C(=O)N/N=C/c2ccc3cccc(OCc4ccccc4)c3n2)cc1,23.0,-0.4,-122.1,-2.1,-4.5,63.2*,25.7,15.0*,
Cc1onc(-c2c(Cl)cccc2Cl)c1C(N)=O,3.4,·,-3.3,-0.7,6.4,-0.9,·,·,
O=C(Nc1ccc2oc(-c3cccc4ccccc34)nc2c1)c1ncn[nH]1,36.5*,-1.6,-64.2,2.9,4.0,66.4*,35.9*,29.1*,
Clc1ccc(Cn2c(-c3cccnc3Cl)nc3ccccc32)cc1,-1.2,7.1,1.6,0.2,-2.1,2.4,·,·,
CCc1cccc(Nc2c([N+](=O)[O-])cc(C(=O)N3CC(=O)Nc4ccccc43)cc2[N+](=O)[O-])c1,16.3,1.6,2.4,2.8,-1.5,110.8*,144.7*,102.7*,
O=C(NCCCCO)c1ccc2c3c(cccc13)CC2,6.8,1.9,4.4,-0.6,1.3,64.4*,-1.8,-2.5,
Clc1ccc(CNc2cnccn2)cc1Cl,7.6,-0.1,0.2,-0.2,6.2,61.2*,5.7,2.8,
Nc1c(C(=O)NCCN2CCOCC2)c2nc3ccccc3nc2n1Cc1ccccc1,3.5,-139.8,1.2,-4.7,77.9,90.7*,7.3,3.1,
Cc1cc(OC(C)C(=O)NCCCN2CCOCC2)c2c(C)cc(=O)oc2c1 (stereo unspecified),-5.0,0.3,-3.4,2.4,1.6,56.4*,11.6,-1.7,GDH-TPI DR=2.73*
CC(=O)Nc1ccc2c(c1)nc1n2CCN(C2CCCCC2)C1,7.7,·,·,·,·,55.6*,197.2*,135.5*,
